Source: the supplement of paper PMC9694430

Key:
Assay in all cases: thermal shift delta Tm vs DMSO control; higher = stronger stabilization (binding)
Conditions in all cases: 12.5 µM; protein concentration 2 µM
[1] = compound: C/C(O)=C(\C#N)C(=O)Nc1cc(Br)ccc1Br
Outline: (§1)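 Rice kinase domain constructs, made in E. coli and purified, were placed in 96-well plates at 2 μM in 19.5 μl of 100 mM potassium phosphate pH 7.5, 150 mM NaCl, 10% glycerol and 5 × SYPRO Orange, with compound in DMSO. A temperature ramp from 25°C to 95°C at 0.05°C/s was used for differential scanning fluorimetry. The melting temperature shift is a triplicate mean compared with DMSO-only protein, derived from Boltzmann fits.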

[2] = compound: CC(C)(C)c1cc(C=C(C#N)C#N)cc(Br)c1O
Outline: as §1

Tyrphostin 9 = compound: CC(C)(C)c1cc(C=C(C#N)C#N)cc(C(C)(C)C)c1O [Tyrphostin 9]
Outline: as §1

Aurora A Inhibitor I = compound: CCN1CCN(C(=O)Cc2ccc(Nc3ncc(F)c(Nc4ccc(C(=O)Nc5ccccc5Cl)cc4)n3)cc2)CC1 [Aurora A Inhibitor I]
Outline: as §1

Picropodophyllin (PPP) = compound: COc1cc([C@@H]2c3cc4c(cc3[C@H](O)[C@H]3COC(=O)[C@@H]23)OCO4)cc(OC)c1OC [Picropodophyllin (PPP)]
Outline: as §1

Anisomycin = compound: COc1ccc(C[C@H]2NC[C@H](O)[C@H]2OC(C)=O)cc1 [Anisomycin]
Outline: as §1

[3] = compound: COc1ccc(N(C(=O)Oc2c(C)cccc2C)c2ccnc(Nc3ccc(N4CCN(C)CC4)cc3)n2)c(OC)c1
Outline: as §1

[4] = compound: COc1ccc2c(c1)/C(=C/c1cnc[nH]1)C(=O)N2
Outline: as §1

[5] = compound: Cc1ccccc1-n1c(Cn2ncc3c(N)ncnc32)nc2cccc(C)c2c1=O
Outline: as §1

[6] = compound: O=c1[nH]c2ccc(Cl)cc2c(N[C@@H]2CN3CCC2CC3)c1-c1nc2ccccc2[nH]1
Outline: as §1

[7] = compound: Cn1cc(C2=C(c3cn(C4CCN(Cc5ccccn5)CC4)c4ccccc34)C(=O)NC2=O)c2ccccc21
Outline: as §1
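Further: purified Escherichia coli-expressed rice kinase domain construct.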

Chain of LOC_OS01G52050-cb004 (as listed by the source): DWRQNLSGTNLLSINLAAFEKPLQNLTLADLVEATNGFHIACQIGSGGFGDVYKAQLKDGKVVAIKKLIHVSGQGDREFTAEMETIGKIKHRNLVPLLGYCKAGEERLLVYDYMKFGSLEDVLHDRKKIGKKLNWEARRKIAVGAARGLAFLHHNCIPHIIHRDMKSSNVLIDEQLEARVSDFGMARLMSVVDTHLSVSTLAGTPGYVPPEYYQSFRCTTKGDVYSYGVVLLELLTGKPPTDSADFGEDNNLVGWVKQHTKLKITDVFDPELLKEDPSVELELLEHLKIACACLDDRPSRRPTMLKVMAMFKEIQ
Chain of LOC_OS06G16330-cb003 (as listed by the source): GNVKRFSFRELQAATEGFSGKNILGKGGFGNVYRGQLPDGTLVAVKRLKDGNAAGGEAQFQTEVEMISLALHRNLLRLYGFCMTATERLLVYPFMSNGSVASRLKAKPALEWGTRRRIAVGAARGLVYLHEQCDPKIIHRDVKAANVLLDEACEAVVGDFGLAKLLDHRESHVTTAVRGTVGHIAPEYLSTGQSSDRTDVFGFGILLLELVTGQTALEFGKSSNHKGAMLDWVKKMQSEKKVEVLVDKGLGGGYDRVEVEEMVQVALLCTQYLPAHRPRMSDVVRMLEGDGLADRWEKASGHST
Chain of LOC_OS06G22820-cb001 (as listed by the source): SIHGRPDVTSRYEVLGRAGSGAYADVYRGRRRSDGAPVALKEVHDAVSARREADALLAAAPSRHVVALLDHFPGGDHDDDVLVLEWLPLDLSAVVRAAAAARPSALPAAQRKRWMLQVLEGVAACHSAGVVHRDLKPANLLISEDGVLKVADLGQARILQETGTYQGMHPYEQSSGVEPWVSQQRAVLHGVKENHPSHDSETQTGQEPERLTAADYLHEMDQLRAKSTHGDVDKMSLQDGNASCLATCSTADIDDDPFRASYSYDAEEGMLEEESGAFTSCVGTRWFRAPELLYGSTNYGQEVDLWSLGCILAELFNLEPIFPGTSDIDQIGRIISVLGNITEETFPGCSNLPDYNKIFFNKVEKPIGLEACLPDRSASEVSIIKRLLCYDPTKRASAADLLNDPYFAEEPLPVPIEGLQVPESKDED
Chain of LOC_OS04G41100-cb001 (as listed by the source): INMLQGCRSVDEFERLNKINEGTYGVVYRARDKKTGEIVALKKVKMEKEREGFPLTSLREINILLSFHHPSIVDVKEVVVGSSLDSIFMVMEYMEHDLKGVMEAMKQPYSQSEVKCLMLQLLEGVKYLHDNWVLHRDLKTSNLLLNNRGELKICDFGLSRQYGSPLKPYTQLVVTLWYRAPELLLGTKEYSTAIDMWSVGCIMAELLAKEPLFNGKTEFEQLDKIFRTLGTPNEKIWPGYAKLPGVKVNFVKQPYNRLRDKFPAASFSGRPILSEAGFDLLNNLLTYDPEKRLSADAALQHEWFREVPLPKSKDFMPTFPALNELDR

Target	thermal shift delta Tm [1] [°C]	thermal shift delta Tm [2] [°C]	thermal shift delta Tm (Tyrphostin 9) [°C]	thermal shift delta Tm (Aurora A Inhibitor I) [°C]	thermal shift delta Tm (Picropodophyllin (PPP)) [°C]	thermal shift delta Tm (Anisomycin) [°C]	thermal shift delta Tm [3] [°C]	thermal shift delta Tm [4] [°C]	thermal shift delta Tm [5] [°C]	thermal shift delta Tm [6] [°C]	thermal shift delta Tm [7] [°C]
LOC_OS01G57100-cb003	1.78	-0.11	6.29	1.79	0.44	1.09	1.54	1.34	0.63	3.28	
LOC_OS04G57630-cb004	0.3	0.11	-0.37	4.13	0.26	0.15	0.3	1.58	-0.13	1.43	-0.06
LOC_OS01G01410-cb001	0.85	0.56	3.01	2.6	-0.11	0.63	0.04	2.18	0.73	3.66	
LOC_OS07G06570-cb004	0.21	0.05	2.9	0.63	1.02	1	1.01	0.08	1.12	0.51	
LOC_OS01G48390-cb002	0.77	0.72	2.01	4.11	0.19	0.33	-0.27	1.32	0.11	1.21	
LOC_OS05G30820-cb001	0.57	1.27	0.84	1.39	0.41	0.89	0.33	0.99	0.5	0.98	0.82
LOC_OS01G10900-cb004	1.47	-0.04	3.61	0.91	0.63	0.16	0.15	1.02	0.1	0.03	
LOC_OS02G14120-cb001	0.47	0.92	3.24	8.23	0.5	0.58	0.02	4.75	-0.47	7.91	
LOC_OS06G16330-cb003	1.18	2.32	0.83	8.9	0.19	-0.28	-0.04	5.39	-0.12	6.83	
LOC_OS01G52050-cb004	0.91	2.42	3.34	1.73	-0.26	0.12	-0.12	4.67	-0.06	9.73	
LOC_OS02G45750-cb003	1.66	-0.03	0.99	3.48	0.36	1.18	2.08	7.07	-0.14	11.3	0.32
LOC_OS02G17970-cb001	1.08	2.06	3.2	0.33	0.61	0.2	0.79	0.72	-0.06	0.93	
LOC_OS05G43570-cb004	0.83	0.83	1.46	1.76	-0.21	0.46	0.38	0.79	0.31	1.44	1
LOC_OS07G07230-cb001	0.39	1.24	0.49	0.3	0.63	0.94	0.5	-0.03	0.41	0.14	0.68
LOC_OS01G14860-cb001	1.32	1.24	3.15	3.95	0.29	-0.05	0.07	5.78	-0.1	7.87	
LOC_OS01G63280-cb003	0.5	0.9	2.28	0.22	-0.03	0.15	0.38	4.22	-0.3	0.81	
LOC_OS05G07850-cb002	1.58	4.65	0.08	12.2	-0.91	0.21	7.34	8.01	-0.57	8.76	2.26
LOC_OS01G67340-cb003	1.03	0.32	-0.32	0.7	0.12	0.35	0.5	4.84	-0.48	2.48	0
LOC_OS02G08530-cb003	1.36	1.36	2.26	2.48	0.6	1.28	0.72	2.97	0.37	5.48	0.99
LOC_OS01G60700-cb002	1.75	1.51	4.79	0.71	0.4	0.15	1.33	0.77	0.02	1.41	3.52

Target	thermal shift delta Tm [1] [°C]	thermal shift delta Tm [2] [°C]	thermal shift delta Tm (Tyrphostin 9) [°C]	thermal shift delta Tm (Aurora A Inhibitor I) [°C]	thermal shift delta Tm (Picropodophyllin (PPP)) [°C]	thermal shift delta Tm (Anisomycin) [°C]	thermal shift delta Tm [3] [°C]	thermal shift delta Tm [4] [°C]	thermal shift delta Tm [5] [°C]	thermal shift delta Tm [6] [°C]	thermal shift delta Tm [7] [°C]
LOC_OS01G70970-cb002	0.43	0.94	2.45	4.68	0.24	0.31	0.31	4.78	-0.01	5.08	
LOC_OS05G16824-cb004	2.14	-1.4	-0.97	7.48	-3.09	-4.31	1.29	8.5	-1.77	15.4	2.01
LOC_OS03G27990-cb004	0.81	0.8	0.88	1.5	0.02	0.47	0.54	1.69	-0.07	3.66	0.11
LOC_OS03G12390-cb001	1.3	0.42	0.25	5.37	-0.2	-0.29	0.45	4.35	-0.25	4.7	0.52
LOC_OS01G51400-cb002	0.56	0.64	1.62	-0.05	-0.01	0.24	0.03	0.84	0.24	0.3	
LOC_OS02G07810-cb001	1.72	2.07	2.29	0.45	0.15	0.03	0.73	0.97	0.6	1.44	
LOC_OS05G28520-cb001	1.13	0.45	1.67	0.67	0.07	0.12	0.27	0.94	-0.36	0.32	3.85
LOC_OS03G50810-cb003	0.73	0.71	0.82	3.94	0.16	0.59	0.9	3.03	0.23	5.29	1.38
LOC_OS04G41100-cb001	0.64	0.96	1.09	1.62	0.3	0.43	0.13	3.1	0.39	2.42	1.42
LOC_OS03G50450-cb001	1.25	0.89	1.36	6.04	0.03	0.61	0.76	1.49	0.18	2.51	0.07
LOC_OS03G04050-cb001	0.96	0.99	0.99	0.02	0.1	0.72	0.67	0.53	0.27	0.52	0.69
LOC_OS04G35114-cb001	1.21	0.3	0.89	3.75	0.21	0.57	1.64	6.97	0.13	5.95	1.31
LOC_OS01G21960-cb002	1.38	1.5	4.31	2.25	0.41	0.52	0.61	1.85	0.03	3.76	
LOC_OS01G39600-cb002	0.11	3.42		3.74	-0.4	-0.07	-0.58	2.01	0.35	6.61	
LOC_OS01G13800-cb001	0.83	2.05	1.92	0.32	-0.49	0.17	0.12	0.49	0.06	-0.04	
LOC_OS01G60330-cb001	1.6	1.56	4.55	12.3	0.72	0.77	1.23	4.72	-0.01	10.8	
LOC_OS02G54510-cb004	0.42	0.85	0.47	1.31	0.14	0.56	0.56	0.44	0.08	1.44	0.65
LOC_OS01G02750-cb003	1.62	1.02	6.7	0.26	0.88	0.6	0.82	2.97	0.47	4.52	-0.47
LOC_OS06G22820-cb001	0.73	1.01	1.56	-0.07	0.27	0.57	0.55	0.55	0.41	0.64	1
